Here are results for 26 compounds from PubChem BioAssay.

The nature of test [1]: lowers stimulated NF-kB luciferase signal in Jurkat – cell-based, luminescence, single concentration, T-cell NF-kB inhibitor project, confirmation (AID 435020;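 active = inhibition reaching about 45% at 4 µM in either replicate, limit read from the data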;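 note: plate controls were PMA/ionomycin stimulated DMSO wells for no effect and unstimulated DMSO wells for full effect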). As to conditions: PMA/ionomycin-induced, 16 h, at 4 µM, stronger effect = higher value.
For test [2], the target named is Sentrin-specific protease 8 (Homo sapiens) (UniProt Q96LD8). In words: human SENP8 peptidase blockers, hit retest – biochemical, luminescence, single concentration, confirmation (AID 488912;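 active = mean inhibition across replicates above about 50%, limit read from the data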). As to conditions: Recombinant SENP8, Z-RLRGG-aminoluciferin luminescence, 60 min; at 12.5 µM; stronger effect = higher value.
Sequence of Sentrin-specific protease 8 (Homo sapiens) (Q96LD8 whole entry, looked up, the tested form may be a part): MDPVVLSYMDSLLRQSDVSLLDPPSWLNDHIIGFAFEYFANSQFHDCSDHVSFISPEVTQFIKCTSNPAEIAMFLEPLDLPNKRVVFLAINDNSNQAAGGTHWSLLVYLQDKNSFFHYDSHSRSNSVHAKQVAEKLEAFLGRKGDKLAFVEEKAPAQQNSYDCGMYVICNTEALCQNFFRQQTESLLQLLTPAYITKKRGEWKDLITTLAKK
The target of test [3] is Sentrin-specific protease 6 (Homo sapiens) (UniProt Q9GZR1). In words: inhibition of human SENP6 catalytic domain – biochemical, luminescence, single concentration, confirmation (AID 488915). As to conditions: recombinant SENP6, Z-RLRGG-aminoluciferin luminescence; at 12.5 µM; stronger effect = higher value.
Sequence of Sentrin-specific protease 6 (Homo sapiens) (Q9GZR1 628-1112 limits assumed): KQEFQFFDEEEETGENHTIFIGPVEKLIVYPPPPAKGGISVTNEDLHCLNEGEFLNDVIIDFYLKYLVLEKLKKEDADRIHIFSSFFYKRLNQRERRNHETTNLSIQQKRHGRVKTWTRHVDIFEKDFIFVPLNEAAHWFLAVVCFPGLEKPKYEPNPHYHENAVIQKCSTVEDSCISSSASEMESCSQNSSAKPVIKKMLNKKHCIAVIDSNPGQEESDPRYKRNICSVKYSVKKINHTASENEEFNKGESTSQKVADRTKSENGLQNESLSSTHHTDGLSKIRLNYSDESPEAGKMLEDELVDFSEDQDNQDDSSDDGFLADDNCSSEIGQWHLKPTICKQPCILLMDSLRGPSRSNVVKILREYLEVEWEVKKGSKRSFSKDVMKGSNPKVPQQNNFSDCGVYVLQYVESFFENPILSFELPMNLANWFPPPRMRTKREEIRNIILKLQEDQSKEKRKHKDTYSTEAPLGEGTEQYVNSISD
The target in test [4] is Sentrin-specific protease 7 (Homo sapiens) (UniProt Q9BQF6). Put plainly: human SENP7 peptidase blockers, hit retest – biochemical, luminescence, single concentration, confirmation (AID 488917). As to conditions: recombinant SENP7, Z-RLRGG-aminoluciferin luminescence, 40 min; at 12.5 µM; stronger effect = higher value.
Sequence of Sentrin-specific protease 7 (Homo sapiens) (Q9BQF6 706-1050 limits assumed): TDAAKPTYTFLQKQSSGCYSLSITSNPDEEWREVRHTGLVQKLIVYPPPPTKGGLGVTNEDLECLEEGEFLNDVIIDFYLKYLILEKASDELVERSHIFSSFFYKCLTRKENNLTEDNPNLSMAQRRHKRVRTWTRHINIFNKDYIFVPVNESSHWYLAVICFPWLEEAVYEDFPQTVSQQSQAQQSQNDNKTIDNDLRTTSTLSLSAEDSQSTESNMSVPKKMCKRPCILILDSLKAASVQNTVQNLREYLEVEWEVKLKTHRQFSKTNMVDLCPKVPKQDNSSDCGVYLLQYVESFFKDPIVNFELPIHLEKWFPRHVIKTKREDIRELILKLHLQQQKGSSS
The target in another test is Caspase-3 (Homo sapiens) (UniProt P42574). In words: human caspase-3 activity blockade, out-of-family – biochemical, single concentration, selectivity assay for SENP inhibitor project, confirmation (AID 488918;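 active = mean inhibition above about 50%, limit read from the data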;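 note: plate controls were enzyme with DMSO for no effect and wells without caspase-3 for full effect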). As to conditions: purified caspase-3, Z-DEVD-aminoluciferin luminescence, 60 min; at 12.5 µM; stronger effect = higher value.
Sequence of Caspase-3 (Homo sapiens) (P42574 28-227 limits assumed): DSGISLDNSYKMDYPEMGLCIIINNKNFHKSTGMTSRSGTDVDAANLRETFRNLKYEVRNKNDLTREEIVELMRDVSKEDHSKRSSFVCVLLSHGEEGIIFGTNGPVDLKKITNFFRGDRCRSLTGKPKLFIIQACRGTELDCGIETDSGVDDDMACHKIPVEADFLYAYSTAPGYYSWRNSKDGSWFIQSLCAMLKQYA
Test [5] is described as follows: Ultra-Glo luciferase signal interference – biochemical, single concentration, SENP8 reaction pre-completed, artefact control for SENP inhibitor project, confirmation (AID 488919;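 active = mean inhibition above about 50% when retested at one dose, limit read from the data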;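 note: plate controls were DMSO wells with completed reaction for no effect and substrate without enzyme for full effect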). As to conditions: Pre-incubated SENP8/Z-RLRGG-aminoluciferin, luciferase luminescence interference; at 12.5 µM; stronger effect = higher value.
Test [6] is described as follows: PERK-eIF2a-CHOP pathway stimulators, retested – cell-based, CHO-CHOP luciferase reporter, single concentration, confirmation (AID 463112; in the data active = activation above about 33%;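 note: 0% = DMSO wells and 100% = tunicamycin 10 µg/mL wells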). As to conditions: CHO-CHOP cells, CHOP-luciferase reporter luminescence; at 10 µM; stronger effect = higher value; percent of tunicamycin response, DMSO as zero. Background: Reporter assays use an easily measured gene product as a stand-in for the process of interest.

Test [7] addresses Protein Mdm4 (Homo sapiens) + E3 ubiquitin-protein ligase Mdm2 (Homo sapiens) (UniProt O15151+Q00987). In words: human Mdm2/MdmX binding disruption – cell-based, luminescence, single concentration, set 2, confirmation (AID 504601;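 active = mean inhibition of the luminescence signal across two replicates at or above 26 percent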). As to conditions: SaOS-2 split-luciferase Mdm2/MdmX complementation, at 8 µM, stronger effect = higher value.
A short description of test [8]: HIF-2a driven luciferase blockers, single dose – luminescence, 786-0 RCC cells, confirmation (AID 651580;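 active = mean inhibition across four replicates of at least 40 percent at the single tested concentration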). As to conditions: HIF-2a luciferase reporter luminescence, overnight, at 18.8 µM, stronger effect = higher value.
Test [9] in a line: HIF-1a luciferase reporter signal reduction – MiaPaCa-2 cells, single concentration, counter-screen for HIF-2a inhibitor project, confirmation (AID 651589;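 active = mean inhibition of the reporter signal across four replicates at the single tested dose of 50% or more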). As to conditions: MiaPaCa-2 HIF-1a luciferase reporter, desferoxamine, overnight; at 18.8 µM; stronger effect = higher value.
Test [10] is described as follows: Brca1-Bard1 BiLC signal decrease – luminescence, single concentration, counter-screen for Mdm2/MdmX interaction inhibitor project, confirmation (AID 504668; call rule not given here). As to conditions: Brca1/Bard1 bimolecular luciferase complementation counterscreen, at 8 µM, stronger effect = higher value. A general note: The purpose of a counterscreen is to sort out artefacts and off-target activity.

In test [11] the target is COP9 signalosome complex subunit 5 (Homo sapiens) (UniProt Q92905). Put plainly: blockers of CSN-driven cullin deneddylation – biochemical, fluorescence polarization, single concentration, SCF-Nedd8OG substrate, confirmation (AID 720654; in the data active = inhibition above about 50%;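 note: 0% = DMSO with enzyme and 100% = no enzyme wells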). As to conditions: Csn5 deneddylation of SCF-Nedd8OG, 90 min, at 16.6 µM, stronger effect = higher value. (In general: Polarisation of emitted light reports the rotation of a fluorescent probe.)
Sequence of COP9 signalosome complex subunit 5 (Homo sapiens) (Q92905 whole entry, looked up, one chain of several): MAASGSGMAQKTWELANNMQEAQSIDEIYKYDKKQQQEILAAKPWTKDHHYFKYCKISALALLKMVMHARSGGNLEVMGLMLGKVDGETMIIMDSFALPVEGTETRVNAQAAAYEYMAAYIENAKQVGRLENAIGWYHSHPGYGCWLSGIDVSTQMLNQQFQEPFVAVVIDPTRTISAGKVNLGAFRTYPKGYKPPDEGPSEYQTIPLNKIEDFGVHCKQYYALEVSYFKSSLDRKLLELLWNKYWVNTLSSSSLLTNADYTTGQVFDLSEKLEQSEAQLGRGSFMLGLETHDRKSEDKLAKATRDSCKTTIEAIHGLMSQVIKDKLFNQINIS

Test [12] has as its target 72 kDa type IV collagenase (Homo sapiens) (UniProt P08253). In words: human MMP-2 inhibitors, single-point check – biochemical, fluorescence, single concentration, counter-screen for CSN deneddylation inhibitor project, confirmation (AID 720655;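 active = corrected plate-normalized z-score of 5 or more, or -5 or less, or inhibition of 15% or more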;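 note: plate controls were DMSO wells with enzyme for no effect and buffer wells lacking MMP-2 for full effect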). As to conditions: recombinant MMP-2, FRET substrate fluorescence, 60 min; at 16.6 µM.
A further test has as its target Prothrombin (Bos taurus) (UniProt P00735). Put plainly: thrombin cleavage blockers, FP readout – biochemical, fluorescence polarization, single concentration, counter-screen for CSN deneddylation inhibitor project, confirmation (AID 720656;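 active = inhibition at or above a set limit, with a fluorescence interference ratio between 0.5 and a set maximum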). As to conditions: bovine thrombin cleavage of Ub4-pepOG, at 16.6 µM, stronger effect = higher value.
Test [13] is described as follows: NF-kB reporter suppression in CF airway cells – cell-based, GFP fluorescence, single concentration, confirmation (AID 602472; in the data active = inhibition above about 40%;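 note: stimulus PAF is a Pseudomonas aeruginosa filtrate and not platelet activating factor; plate controls were DMSO wells with stimulus for no effect and unstimulated DMSO wells for full effect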). As to conditions: KKLEB CF airway cells, PAF-induced NF-kB-GFP fluorescence, overnight; at 5 µM; stronger effect = higher value.
The nature of test [14]: NFkB reporter suppression in cystic fibrosis bronchial cells – cell-based, uHTS hits, panel, cytotoxicity readout, dose response (AID 624344). As to conditions: CF bronchial epithelial cells, PAF-induced NFkB reporter inhibition, with PAF, run 1; at 79 µM (top of the series) unless noted.
Assay in test [15]: as above
As to conditions: CF bronchial epithelial cells, PAF-induced NFkB reporter inhibition, with PAF, run 2; at 79 µM (top of the series) unless noted.

Some of the results follow. Calls of active or inactive are those of the source.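 Rule for the calls, unless noted: active = mean inhibition above about 50% in the one-dose retest (limit read from the data); inactive = the rest.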

Sequence of Protein Mdm4 (Homo sapiens) + E3 ubiquitin-protein ligase Mdm2 (Homo sapiens) (O15151 whole entry, looked up): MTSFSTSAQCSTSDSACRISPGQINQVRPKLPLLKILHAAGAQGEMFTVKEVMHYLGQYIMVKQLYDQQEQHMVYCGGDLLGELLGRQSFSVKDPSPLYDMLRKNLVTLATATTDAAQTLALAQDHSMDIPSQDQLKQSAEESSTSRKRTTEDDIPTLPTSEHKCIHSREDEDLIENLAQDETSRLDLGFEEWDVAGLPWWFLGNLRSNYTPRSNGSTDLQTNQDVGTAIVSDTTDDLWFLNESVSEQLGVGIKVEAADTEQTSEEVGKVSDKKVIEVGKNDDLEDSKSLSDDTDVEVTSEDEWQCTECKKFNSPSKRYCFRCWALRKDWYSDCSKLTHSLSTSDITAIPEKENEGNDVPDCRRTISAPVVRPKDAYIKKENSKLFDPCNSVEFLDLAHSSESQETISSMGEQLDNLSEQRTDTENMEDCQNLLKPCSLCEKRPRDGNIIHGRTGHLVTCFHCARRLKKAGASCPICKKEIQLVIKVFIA
Sequence of Protein Mdm4 (Homo sapiens) + E3 ubiquitin-protein ligase Mdm2 (Homo sapiens) (Q00987 whole entry, looked up): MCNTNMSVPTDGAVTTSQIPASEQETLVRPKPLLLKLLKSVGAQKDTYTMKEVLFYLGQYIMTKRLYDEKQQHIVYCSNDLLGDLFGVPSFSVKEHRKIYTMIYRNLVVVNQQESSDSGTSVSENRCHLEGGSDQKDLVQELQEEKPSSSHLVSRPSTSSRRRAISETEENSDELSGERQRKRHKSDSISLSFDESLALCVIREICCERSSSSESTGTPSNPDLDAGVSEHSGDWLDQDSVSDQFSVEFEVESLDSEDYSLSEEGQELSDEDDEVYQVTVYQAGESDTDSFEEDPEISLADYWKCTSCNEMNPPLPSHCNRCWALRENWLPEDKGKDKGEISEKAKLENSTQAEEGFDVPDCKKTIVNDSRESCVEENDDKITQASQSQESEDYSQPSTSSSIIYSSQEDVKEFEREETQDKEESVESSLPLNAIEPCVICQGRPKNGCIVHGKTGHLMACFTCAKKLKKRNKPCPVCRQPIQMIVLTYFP
Sequence of Prothrombin (Bos taurus) (P00735 whole entry, looked up): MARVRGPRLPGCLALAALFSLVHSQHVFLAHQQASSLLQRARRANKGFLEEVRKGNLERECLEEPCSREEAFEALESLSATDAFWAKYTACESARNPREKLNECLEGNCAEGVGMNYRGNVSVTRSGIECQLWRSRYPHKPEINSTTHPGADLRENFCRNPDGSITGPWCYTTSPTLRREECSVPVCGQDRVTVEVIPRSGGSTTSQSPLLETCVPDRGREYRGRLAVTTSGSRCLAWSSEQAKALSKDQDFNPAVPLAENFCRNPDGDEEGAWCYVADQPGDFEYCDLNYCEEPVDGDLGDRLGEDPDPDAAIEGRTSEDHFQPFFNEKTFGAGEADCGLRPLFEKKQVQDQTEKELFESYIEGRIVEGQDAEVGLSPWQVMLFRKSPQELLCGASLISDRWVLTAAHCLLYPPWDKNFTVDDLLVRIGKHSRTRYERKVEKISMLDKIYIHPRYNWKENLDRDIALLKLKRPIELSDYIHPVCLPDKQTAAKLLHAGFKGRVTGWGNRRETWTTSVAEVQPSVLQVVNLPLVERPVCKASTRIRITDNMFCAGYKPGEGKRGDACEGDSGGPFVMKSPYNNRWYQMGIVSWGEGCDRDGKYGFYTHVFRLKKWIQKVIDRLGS
Sequence of 72 kDa type IV collagenase (Homo sapiens) (P08253 whole entry, looked up): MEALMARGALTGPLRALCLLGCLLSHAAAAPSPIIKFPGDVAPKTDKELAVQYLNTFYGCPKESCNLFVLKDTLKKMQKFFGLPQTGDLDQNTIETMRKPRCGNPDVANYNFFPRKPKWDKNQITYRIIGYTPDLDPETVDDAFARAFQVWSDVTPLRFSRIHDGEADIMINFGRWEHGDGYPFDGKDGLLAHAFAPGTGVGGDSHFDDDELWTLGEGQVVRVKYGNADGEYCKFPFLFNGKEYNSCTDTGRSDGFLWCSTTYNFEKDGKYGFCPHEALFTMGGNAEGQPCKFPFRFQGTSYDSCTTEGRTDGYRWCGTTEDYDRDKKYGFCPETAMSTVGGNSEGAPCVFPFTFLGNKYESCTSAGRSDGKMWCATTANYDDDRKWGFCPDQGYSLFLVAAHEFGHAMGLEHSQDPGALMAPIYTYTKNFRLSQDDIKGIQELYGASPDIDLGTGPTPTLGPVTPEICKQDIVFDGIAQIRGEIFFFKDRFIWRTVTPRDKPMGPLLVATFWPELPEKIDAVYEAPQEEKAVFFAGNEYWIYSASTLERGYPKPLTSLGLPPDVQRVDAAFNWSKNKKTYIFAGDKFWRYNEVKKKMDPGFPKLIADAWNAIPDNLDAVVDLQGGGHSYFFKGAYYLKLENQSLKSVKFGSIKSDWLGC

As a reminder, the inhibition is the drop in the measured response relative to a control, in per cent. Regarding `CCCOc1ccc(C(=O)NCCc2ccccc2)cc1`, the inhibition was -82% (inactive) in test [1]; 13.2% (inactive) in test [2]; 62% (active) in test [3]; 88.3% (active) in [4]; 78% (active) with Caspase-3 (Homo sapiens); -5.4% (inactive) in test [5].

In the case of `Cc1cccc(-n2c(C)cc(/C=N\NC(=O)c3cccs3)c2C)c1`, the inhibition in [1] is 6.7% (inactive).

On to `O=[N+]([O-])c1ccccc1S(=O)(=O)Nc1cccc2cccnc12`, for which the inhibition in [1] was 33.1% (inactive); in test [7], 102% (active). In addition, the activation in [6] was 656% (active).

`CCn1c(/C=C/c2ccc([N+](=O)[O-])o2)nc2ccccc2c1=O`: the inhibition is 23.7% (inactive) in test [1], -36.9% (inactive) in test [8] and 105% (active) in test [9]. The activation in [6] was 14.3% (inactive).

Regarding `O=C(Nc1ccc(-c2nnc(-c3ccccc3)o2)cc1)C1CCCO1` (centres undefined), the inhibition in test [1] is -47.8% (inactive); in [2], 28.8% (inactive); in test [3], 21.4% (inactive); in [4], 38.3% (inactive); in the test with Caspase-3 (Homo sapiens) it was 38.8% (inactive); in test [5] it was 8.6% (inactive).

Turning to `COc1ccc(Nc2cc(C)nc(-n3nc(C)cc3C)n2)cc1`, the inhibition in test [1] is 64.7% (active). Moreover, in test [6], the activation is 2.6% (inactive).

On to `CC(=O)Nc1cccc(-c2csc(Nc3cccc(C)n3)n2)c1`, for which the inhibition is -67.1% (inactive) in test [1]; 6.1% (inactive) in test [2]; 93.9% (active) in test [3]; 102% (active) in test [4]; 75.7% (active) in the test with Caspase-3 (Homo sapiens); 94.2% (active) in [5].

On to `C[C@@H]1C[C@@H]2O[C@H]2/C=C\C=C\C(=O)Cc2c(Cl)c(O)cc(O)c2C(=O)O1`, for which the inhibition is 96.4% (active) in test [1] and 33.8% (active) in test [10]. In [6], the activation is 134% (active).

`O=C(Nc1ccccc1)Nc1nc2ccccc2s1`: the inhibition is -117% (inactive) in [1]; 17.8% (inactive) in test [2]; 29% (inactive) in [3]; 25.6% (inactive) in [4]; 44.9% (inactive) with Caspase-3 (Homo sapiens); 22.6% (inactive) in [5].

As for `COc1ccc(-n2nnnc2-c2nc3ccccc3s2)cc1`, the inhibition in test [1] is -67.2% (inactive); in test [2] it was 17.5% (inactive); in test [3], 26.7% (inactive); in test [4], 4.7% (inactive); with Caspase-3 (Homo sapiens) it was 35.5% (inactive); in test [5] it was 1.6% (inactive).

Regarding `Clc1ccc2nc(CSc3ccccc3)cn2c1`, the inhibition in test [1] was -58.5% (inactive); in test [2], 53.7% (active); in test [3], 55.6% (active); in [4], 86.6% (active); in the test with Caspase-3 (Homo sapiens), 68.9% (active); in test [5] it was 70.8% (active).

As to `Cc1ccc(N/C=C/C(=O)c2ccccc2)cc1C`, the inhibition in [1] is 3.3% (inactive); in test [2], 34.5% (inactive); in test [3], 73.8% (active); in [4], 91.5% (active); with Caspase-3 (Homo sapiens), 78.6% (active); in test [5] it was 13.8% (inactive).

`CCc1ccc2oc(-c3ccc(N)cc3)nc2c1`: the inhibition is -126% (inactive) in test [1]; 94.5% (active) in [2]; 94.8% (active) in [3]; 100% (active) in test [4]; 84.1% (active) with Caspase-3 (Homo sapiens); 94.5% (active) in test [5].

For `Cc1c(C(=O)Nc2ccccn2)oc2ccc(Br)cc12`, the inhibition in test [1] is -77.2% (inactive); in [2] it was 14.3% (inactive); in [3], 18.5% (inactive); in test [4], 27.6% (inactive); with Caspase-3 (Homo sapiens) it was 22.7% (inactive); in test [5] it was 17.1% (inactive).

For `CCCOC(=O)c1[nH]c2c(c1C)C(=O)CC(c1cccs1)C2` (centres undefined), in test [1], the inhibition is 52.4% (active).

Turning to `N#Cc1ccc(C2N=C(c3ccccc3)NO2)cc1` (centres undefined), the inhibition is -93.9% (inactive) in test [1]; 24.2% (inactive) in [2]; 9.2% (inactive) in test [3]; 22.5% (inactive) in [4]; 13.1% (inactive) with Caspase-3 (Homo sapiens); 2.1% (inactive) in [5].

As to `Cc1ccc2cc3cc(C(=O)N4CCCCCC4)oc3nc2c1`, the inhibition was -90.9% (inactive) in test [1]; 41.9% (inactive) in test [2]; 47.9% (inactive) in [3]; 79.7% (active) in test [4]; 62.2% (active) with Caspase-3 (Homo sapiens); 47.7% (inactive) in test [5].

In the case of `COc1ccc(-c2csc(Nc3ccccn3)n2)cc1`, in test [1], the inhibition was 16.1% (inactive).

Consider `Cc1noc(C)c1/C=N/Nc1ccc2ccccc2n1`, for which the inhibition in [1] is -102% (inactive); in test [2], -12.5% (inactive); in [3], -9% (inactive); in [4], 6.7% (inactive); with Caspase-3 (Homo sapiens), 6.2% (inactive); in [5], -1.9% (inactive).

Consider `Cc1csc(SCC(=O)Nc2sccc2C#N)n1`, for which the inhibition was -98.6% (inactive) in [1]; 93.1% (active) in test [2]; 96.1% (active) in test [3]; 101% (active) in [4]; 97.1% (active) with Caspase-3 (Homo sapiens); 94.4% (active) in test [5].

In the case of `Cc1nc(NC(=O)c2ccc3c(c2)OCCO3)ccc1Br`, the inhibition in test [1] was -134% (inactive); in test [2], 82.6% (active); in test [3] it was 80.5% (active); in test [4], 96.2% (active); with Caspase-3 (Homo sapiens), 74% (active); in [5], 64.5% (active).

As to `O=[N+]([O-])c1ccc2oc(-c3cccc(O)c3)nc2c1`, the inhibition in test [1] was -113% (inactive); in test [2], 90.4% (active); in [3] it was 90.4% (active); in [4], 99% (active); with Caspase-3 (Homo sapiens) it was 85.8% (active); in test [5], 84.4% (active).

`CCN1/C(=C\c2ccc3ccccc3[n+]2CC)Sc2cc(C)ccc21`: the inhibition in test [1] was 67.4% (active); in test [10], 25% (active); in test [11], 24% (inactive); in test [12], -3.14% (inactive); in the test with Prothrombin (Bos taurus) it was 43.3% (inactive).

Consider `COc1ccccc1-n1nnnc1S(=O)(=O)Cc1ccc(Cl)cc1`, for which the inhibition in [1] is 26.5% (inactive); in [7], 103% (active); in test [13], 99.1% (active); in test [8], 70.5% (active); in [9], 102% (active); in [14], 110%. The inhibition in [15] was 104%.

In the case of `CN(C)CCCn1c(SCc2ccc(Cl)cc2)nnc1-c1ccncc1`, the activation in test [6] is -0.025% (inactive).

In the case of `COc1ccc(OC)c(Nc2nc(-c3ccc(O)c(O)c3)cs2)c1`, in [6], the activation was 187% (active).
